CHX counter = counter-screen for Shiga toxin inhibitors: cycloheximide protein synthesis inhibition; actives 12% (n = 300,000); AID 2314; max response, %; cell reporter, cycloheximide protein synthesis inhibition counterscreen; in the data active = max response mostly above about 13%, no sharp cut-off; inactive = mostly below about 14%; note: read at 38.3 µM for the half of the compounds with a filed dose; 0% is about no effect
SARS PLpro yeast = SARS-CoV PLP inhibition in yeast | actives 0.19% (n = 330,000) | Potency, µM (series often up to 32.9 µM), inactives show top-dose activity, positive = growth rescue, usual class: activators | S. cerevisiae expressing SARS-CoV PLpro, growth rescue | AID 485353; calls by dose curve; note: potency is the fitted concentration of half-maximal effect; 0% is about no effect; nearly all actives have a fitted effect of over 55% in size
Pf growth 96h = inhibits malaria parasite growth, 96 h. actives 6.9% (n = 320,000). P. falciparum luciferase reporter growth, 96 h. Potency, µM (top dose mostly 28.7 µM), inactives show at the highest dose activity change, negative = inhibition, usual class: inhibitors; note: potency is the fitted concentration of half-maximal effect; % is set by controls: 0 for no effect and ±100 for the full control effect
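Two parasite generations (96 h, 37 C, 5% CO2) of compound exposure in infected erythrocytes (0.05% parasitemia, 2% hematocrit). Luciferase-reporter P. falciparum; decreased luminescence indicates inhibited growth, aimed at apicoplast-acting delayed death.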
Pf growth 48h = P. falciparum growth inhibition at 48 hours (one generation); P. falciparum luciferase growth in erythrocytes, 48 h; Potency, µM (series often up to 28.7 µM), inactives show top-dose activity change, negative = inhibition, hits mostly inhibitors; actives 5.9% (n = 310,000); note: potency is the fitted concentration of half-maximal effect; % is set by controls: 0 for no effect and ±100 for the full control effect
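Luminescence readout; reporter = integrated firefly luciferase in P. falciparum. RBC culture at 2% hematocrit, 0.1% parasitemia final, 37 C/5% CO2; decreased signal taken as growth inhibition.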
Shiga toxin inh = inhibitors of Shiga toxin in Vero cells; Vero cells, Shiga toxin protein synthesis inhibition reporter; inhibition, % at 38.7 µM; actives 9.2% (n = 290,000); AID 2315; in the data active = inhibition mostly above about 28%, no sharp cut-off; inactive = mostly below about 43%; note: 0% is about no effect
NS1 function inh = influenza NS1 inhibition; Potency, µM (doses to about 46.1 µM), inactives show at the highest dose activity, positive = more growth; actives 0.4% (n = 270,000); calls by dose curve; note: potency is the fitted concentration of half-maximal effect; actives are rising curves; nearly all actives have a fitted effect of over 50% in size
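OD600 was taken as the measure of yeast growth restored by compound in an NS1-expressing S. cerevisiae strain. Cells had been washed out of glucose medium and diluted 1:100 into galactose -URA medium, pH 6.0.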
An asterisk follows results filed as active; ? = inconclusive; . = not tested or not shown; + = active, no number; [ ] = dose if it differs, or a comment. Compounds with a hit are over-represented: about 21% of the library has one in this group of screens. Unless noted, calls come from the whole dose curve; as a rule, active = well fitted inhibition curve with a large enough effect; inconclusive = small, poorly fitted or top-dose-only effect, or another doubt; inactive = no such curve, though single readings can be large or run the other way.

SMILES	CHX counter	SARS PLpro yeast	Pf growth 96h	Pf growth 48h	Shiga toxin inh	NS1 function inh
CCCC(=O)O[C@]1(C(=O)CO)CC[C@H]2[C@@H]3CCC4=CC(=O)CC[C@]4(C)[C@H]3[C@@H](O)C[C@@]21C	-1	6%	1%	-8%	-4	-5%
O=C(N/N=C/c1ccccc1[N+](=O)[O-])c1ccc2nc[nH]c2c1	18*	0%	?	?	32	4%
CCN(CC(=O)NCc1cccs1)C(=O)c1cc(S(=O)(=O)NCc2ccccc2)ccc1C	.	1%	-3%	?	.	.
O=C(CN1CCC(C(=O)c2ccc(F)cc2)CC1)Nc1ccccc1	-2	6%	?	?	-13	0%
CC(C)c1ccc2oc(-c3ccc(N)cc3)nc2c1	42*	1%	-3%	172%	117*	23%
c1ccc(-n2ncc3c(NCc4cccnc4)ncnc32)cc1	20*	-10%	20%	126%	67	-12%
O=C(Nc1ccc(Cl)cc1)Nc1ccccc1C(=O)NCc1ccco1	56*	-10%	.	.	58*	3%
c1ccc(-c2cc(N3CCCCC3)ncn2)cc1	41*	-6%	.	92%	62*	-33%
CCOc1ccc(C(C)=O)cc1COc1cccnc1[N+](=O)[O-]	-3	-4%	1%	22%	-1	-70%
O=C(NC12CC3CC(CC(C3)C1)C2)N1CCC(n2nnc3ccccc32)CC1	-3	7%	9.3µM*	?	-11	-19%
Cc1ccc(NC(=O)c2cccc3c2C(=O)N(C2CCCCC2)C3)c(Cl)c1	-3	11%	4.7µM*	?	-2	1%
O=C(COC(=O)c1cccnc1SCC(=O)NCc1ccccc1)NCc1ccccc1	11	-1%	.	17%	4	4%
O=C(OCCOc1ccccc1)c1n[nH]c2ccccc12	47*	-2%	180%	222%	55*	-9%
CN(C(=O)CSc1nc(-c2ccccc2)cn1N)C(c1ccccc1)c1ccccc1	-1	-12%	.	12µM*	13	18%
CC(=O)c1ccc(N2C(=O)NC3(CCCCC3)C2=O)cc1	14*	4%	107%	27%	74*	-28%
C=CCn1c(SCC(=O)Nc2nnc(C)s2)nnc1C1CC1	16*	1%	25%	22%	-23	26%
O=[N+]([O-])c1cccc2ccc(N3CCOCC3)nc12	11	-7%	?	45%	.	-22%
COc1ccc(NC(=O)c2oc3ccccc3c2NC(=O)C2CC2)cc1OC	7	-2%	12µM*	?	34	-13%
COc1ccc(C2=NOC(Cn3nc(C(=O)NCc4cccs4)cc3-c3ccccc3)C2)cc1 (stereo not given)	.	-7%	?	?	.	.
CCn1cc(CNC(=O)c2cc(COc3ccc(F)cc3Cl)on2)cn1	-2	-1%	?	7%	38	3%
COC(=O)c1sc2nc(C)cc(C)c2c1N	9	0%	7%	44%	31	3%
Oc1ccc(/C=N\Nc2nncc(-c3ccccc3)n2)cc1	23*	4%	2.3µM*	?	51*	5%
COc1cccc(OCc2nnc(SCC(=O)NNC(=O)C3CCCCC3)n2C)c1	-5	1%	13µM*	-8%	11	.
CCOc1ccccc1NC(=O)CCCc1ccc(OC)c(C)c1	6	-3%	?	?	7	-30%
COc1ccc(C(=O)Nc2ccc(N3CCCCCC3)cc2)cc1S(=O)(=O)N1CCOCC1	.	-1%	?	12µM*	.	.
SMILES	CHX counter	SARS PLpro yeast	Pf growth 96h	Pf growth 48h	Shiga toxin inh	NS1 function inh
Fc1ccccc1CSc1nnc(-c2cccnc2)o1	48*	-10%	?	144%	110*	.
CCOC(=O)c1ccc(NC(=S)Nc2cccc(N)n2)cc1	50*	0%	-89%	?	81*	-4%
Cc1cccc(OC(C)C(=O)N2CCCN(C)CC2)c1C (stereo not given)	5	11%	?	-15%	-26	9%
O=C(NN=C1CCN(Cc2ccccc2)CC1)c1ccccc1	-2	16%	?	16%	8	0%
Clc1ccc(CSc2nnc(-c3ccccn3)n2Cc2ccco2)c(Cl)c1	4	6%	15µM*	?	32	-33%
CCOc1ccc(N(Cc2ccc(OC)c(OC)c2)C(=O)c2ccco2)cc1	9	20%	15%	12µM*	49	0%
Cn1c(=O)c2sccc2n2c(CCCC(=O)NCc3ccc(F)cc3)nnc12	-2	0%	?	5%	-4	1%
O=S(=O)(Nc1ccc(N2CCCCC2)cc1)c1ccc(F)cc1	13*	-2%	?	-8%	51*	-8%
CN(C(=O)c1ccc(NC(=O)Cc2ccc(NC(=O)C3CCN(C(=O)c4ccccc4)CC3)cc2)cc1)C1CC1	.	1%	6.6µM*	?	.	.
Cc1cc2[nH]c3c(=O)n(Cc4ccccc4F)ncc3c2s1	-1	.	.	.	2	.
COc1ccc(S(=O)(=O)N2CCCCCC2)cc1C(=O)NCc1ccccc1Cl	.	2%	8.3µM*	5.9µM*	.	.
O=C(Cc1ccc(Cl)cc1)Oc1cccc2cccnc12	2	-136%	2.6µM*	0%	-9	?
CCc1ccc(NC(=O)C2CCC(CNC(=O)[C@@H]3Cc4ccccc4CN3)CC2)cc1 (stereo not given in full)	27*	-7%	-12%	?	-1	9%
O=C(CN1C(=O)c2ccccc2S1(=O)=O)NCc1ccc2c(c1)OCO2	11	3%	9.3µM*	-5%	1	8%
N#Cc1ccccc1OCC(=O)NNC(=O)CCNC(=O)c1ccccc1	.	0%	.	.	.	.
CN(C)CCCN(C(=O)c1ccc(C(=O)c2ccccc2)cc1)c1nc2ccc(F)cc2s1	5	-9%	92%	?	13	-1%
CCN(CC)c1ccc(/C=N/N=C(N)N)c(O)c1	-2	0%	?	?	-22	1%
COCC1CCCN(C(=O)c2cc(COc3cncc(Cl)c3)on2)C1 (stereo not given)	41*	-2%	?	107%	101*	-1%
CCCCn1c(N)c(N(CCOC)C(=O)C2CC(=O)N(c3cccc(SC)c3)C2)c(=O)[nH]c1=O (stereo not given)	.	0%	4%	2%	.	.
CCc1cc2c(COC(=O)CCNS(=O)(=O)c3cccc(C(F)(F)F)c3)cc(=O)oc2cc1O	.	-14%	?	4.7µM*	.	.

Source: PubChem
